Measurements reported in PubChem BioAssay (NCI).
The panel holds about 83,000 compounds, 20% with a hit somewhere; the sample as a whole holds those more often.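 The test compound was applied at a single concentration to cells in 96-well plates for 48 hours, and percent growth was recorded.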 Values without a mark were called inactive. Calls of active or inactive are those of the source. How the source made its calls: active means growth percent below 10; inactive means the rest.

These molecules were tested on NCI/ADR-RES ovarian (assay: NCI-60 one-dose screen, 48 h (100 = growth as untreated, 0 = no growth, -100 = all killed)). Conditions: 10 µM unless noted.

Structure (SMILES)	growth
COc1cc(-c2cc3ncccc3c3nc(OCCN(C)C)c4cccnc4c23)cc(OC)c1OC	5.27% (active)
CN(C)CCCC1(c2ccc(F)cc2)OCc2cc(-c3ccc(C(F)(F)F)nc3)ccc21 (centres undefined)	84.1%
Cn1cc(-c2csc(-c3cn(CCNC(=O)OC(C)(C)C)c4ccccc34)n2)c2cccnc21	56%
N#CC1=C(N)Oc2c(c(N)nn2-c2ccccc2)C1c1ccc(Cl)cc1Cl (centres undefined)	100%
CCN1CCN(C(=O)[C@]23CC[C@@H](C)[C@H](C)[C@H]2C2=CC[C@@H]4[C@@]5(C)C/C(=C/c6cccc(OC)c6OC)C(=O)C(C)(C)[C@@H]5CC[C@@]4(C)[C@]2(C)CC3)CC1	35.3%
Cc1csc(Nc2nc(-c3ccc(Cl)cc3)nc(C(Cl)(Cl)Cl)n2)n1	91.3%
COc1ccc(/C=C(\C#N)c2cc3ccccc3n2S(C)(=O)=O)cc1	60.1%
Cc1cc(Cl)c2c(N(C)C)cccc2n1	106%
O=C1c2ccccc2NC(c2cn(-c3ccccc3)nc2-c2cccs2)N1Cc1ccccc1 (centres undefined)	73.2%
COCCNC1=C(Cl)C(=O)c2ccccc2C1=O	95.3%
Oc1ccc(Nc2ccccc2)cc1	87.8%
COC(=O)[C@]12CC[C@@H](C)[C@H](C)[C@@H]1C1=CC[C@@H]3[C@@]4(C)C[C@@H](OC(C)=O)[C@H](OC(C)=O)[C@@](C)(COC(C)=O)[C@@H]4[C@H](O)C[C@@]3(C)[C@]1(C)CC2	10.5%
Cc1c(C)c2c(c(C)c1NC(=O)CCCCCCC(=O)O)CCC(C)(CCCC(C)CCCC(C)CCCC(C)C)O2 (centres undefined)	77.3%
Cc1ccc(Cc2cnc(NC(=O)/C=C/c3cccc(C)c3)s2)cc1	-36.5% (active)
CC1(C)[C@@H](O)CC[C@]2(C)[C@H]3CC[C@@H]4[C@H]5[C@H](C(=O)/C=C/c6ccc(C(F)(F)F)cc6)CC[C@]5(CO)CC[C@@]4(C)[C@]3(C)CC[C@@H]12	70.5%
COc1cc2ncnc(Nc3ccc(OCc4cccc(F)c4)c(Cl)c3)c2cc1NC(=O)C1CCCC1	71.6%
C=C(C)[C@@H]1CC[C@]2(c3nnc(-c4ccncc4)o3)CC[C@]3(C)[C@H](CC[C@@H]4[C@@]5(C)CCC(=O)NC(C)(C)[C@@H]5CC[C@]43C)[C@@H]12	97.5%
CCc1cccc(CC)c1NC(=O)c1sc2nc3c(cc2c1N)CCCC3	45.3%
CCc1ccccc1NC(=O)c1sc2nc3c(cc2c1N)CCCC3	19.9%
O=Cc1nc2ccccc2[nH]1	106%

Structure (SMILES)	growth
C[C@@H]1CCCCCCCCC[C@H](O)C(=O)C[C@@H](SC[C@@H](O)C(=O)O)C(=O)O1	106%
C=C(C)[C@@H]1CC[C@]2(C(=O)N3CCN(CC)CC3)CC[C@]3(C)[C@H](CC[C@@H]4[C@@](C)(CCC(=O)N5CCN(CC)CC5)[C@H](C(=C)C)CC[C@]43C)[C@@H]12	67.6%
Brc1ccc(Cn2nnnc2-c2ccn(-c3ccccc3)n2)cc1	27.5%
CCCCN1CCCCn2c1nc1c2c(=O)n(C)c(=O)n1C	99.9%
CCCCC[C@H]1CC=C2C(=O)C=C[C@@H]2CC=CCCCC(=O)O[C@@H](CCCCC)CC=C2C(=O)C=C[C@@H]2CC=CCCCC(=O)O[C@@H](CCCCC)CC=C2C(=O)C=C[C@@H]2CC=CCCCC(=O)O1	49.8% [8.75 µM]
CC(C)=CCC[C@](C)(O)[C@H]1CC[C@]2(C)[C@@H]1CC[C@@H]1[C@@]3(C)C/C(=C/c4cccc([N+](=O)[O-])c4)C(=O)C(C)(C)[C@@H]3CC[C@]12C	101%
Cn1cc(-c2csc(-c3cn(CCNC(=O)OC(C)(C)C)c4ccc(F)cc34)n2)c2cccnc21	43.8%
CN1CCN(CCOc2ccc(-c3cnc4c(-c5ccccc5F)cnn4c3)cc2)CC1	48.8%
Cc1cc(N2CCCCC2)nc(N(CCCNc2ccnc3cc(Cl)ccc23)Cc2ccco2)n1	4.38% (active)
Brc1ccc2c(c1)c(-c1nc(-c3c[nH]c4ncccc34)cs1)cn2CCCN1CCCCC1	13.4%
NC1=C(C/C(N)=N\O)C(c2ccccc2Cl)c2c(ccc3ccccc23)O1 (centres undefined)	57.6%
O=C1Nc2ccccc2/C1=C/c1cn(CCCn2c3ccccc3c(=O)c3ccccc32)c2ccccc12	90.3%
COC(=O)[C@]12CC[C@@H](C)[C@H](C)[C@@H]1C1=CC[C@@H]3[C@@]4(C)C(c5ncon5)=C[C@@](C)(CO)C4=CC[C@@]3(C)[C@]1(C)CC2	6.21% (active)
c1ccc(CN2C(c3ccccc3)=Nc3ccccc3C2c2c[nH]c3ccccc23)cc1 (centres undefined)	30.2%
CC1(C)NCCC[C@]2(C)[C@H]3CC[C@@H]4[C@H]5[C@H](C(=O)/C=C/c6ccccn6)CC[C@]5(CO)CC[C@@]4(C)[C@]3(C)CC[C@@H]12	76.8%
Cc1cccc(C)c1NCc1nc(-c2ccccc2)n[nH]1	103%
COc1cccc(-c2nn(-c3ccccc3)cc2-c2ccnc(NCCNS(=O)(=O)c3cccc(F)c3)c2)c1	22.1%
N#C/C(=C\c1ccc(-c2ccc(Cl)cc2)o1)c1nc(-c2ccco2)cs1	97.4%
COc1cc(-c2cc3cc(O)ccc3oc2=O)cc(OC)c1OC	91.2%
